{
  "source": "PubChem BioAssay (Tox21)",
  "note": "Results filed as inconclusive are left out. Unmarked numbers belong to inactive results. Unless noted, calls come from the whole dose curve; as a rule, active = well fitted cell-killing curve with a large enough effect in the repeat runs; inconclusive = weak or mixed curves; inactive = no such curve, though single readings can be large or run the other way. % is set by controls: 0 for no effect and ±100 for the full control effect.",
  "data": [
    {"test": "qHTS assay for small molecule activators of the heat shock response signaling pathway (AID 743210; active = well fitted activation curve with a large enough effect in the signal ratio in the repeat runs, with a control signal flat, not every such curve was filed as active; the % refers to the signal ratio)", "settings": "HeLa HSE-bla reporter, beta-lactamase ratio, 5 h; series mostly up to 62.6 µM; activation: at the top concentration", "in_short": "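Heat shock element–beta-lactamase HeLa reporter cells; qHTS with compounds for 5 h at 37 C; detection by FRET substrate fluorescence after 2.5 h at RT.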", "values": [
      {"smiles": "CCCC(=O)OC(=O)CCC", "activation": "-1.14% [at 81.1 µM]"},
      {"smiles": "Nc1ccc(F)cc1", "activation": "-2.64% [at 81.1 µM]"},
      {"smiles": "CC(C)CC(O)CC(C)C", "activation": "-0.0473%"},
      {"smiles": "COC(=O)CC(C(C)=O)C(=O)OC", "note": "(stereo not given)", "activation": "-0.276%"},
      {"smiles": "O=C(O)CCS", "activation": "0.0248% [at 81.1 µM]"},
      {"smiles": "N[C@@H](Cc1cc(I)c(O)c(I)c1)C(=O)O", "activation": "-0.05%"},
      {"smiles": "CC(CO)(CO)C(=O)O", "activation": "-0.546% [at 81.1 µM]"},
      {"smiles": "COC(C)(C)OC", "activation": "-1.51%"},
      {"smiles": "C[C@@H]1[C@H](O)[C@@H](C)/C=C/C=C\\C=C\\C=C\\C=C\\C=C\\C=C\\[C@H](O[C@@H]2O[C@H](C)[C@@H](O)[C@H](N)[C@@H]2O)C[C@@H]2O[C@](O)(C[C@@H](O)C[C@@H](O)[C@H](O)CC[C@@H](O)C[C@@H](O)CC(=O)O[C@H]1C)C[C@H](O)[C@H]2C(=O)O", "note": "(stereo in doubt)", "activation": "5.15%"},
      {"smiles": "CC(C)(C)NCC(O)COc1cccc2c1C[C@H](O)[C@H](O)C2", "note": "(stereo not given in full)", "activation": "-0.0745%"},
      {"smiles": "CC1CCc2nccnc21", "note": "(stereo not given)", "activation": "-2.02%"},
      {"smiles": "COc1cc(NS(=O)(=O)c2ccc(N)cc2)nc(C)n1", "activation": "-0.075%"},
      {"smiles": "CC(C)C(O)C(C)(C)CO", "note": "(stereo not given)", "activation": "0.571% [at 81.1 µM]"},
      {"smiles": "COc1ccc(-c2cc(C(F)F)nn2-c2ccc(S(N)(=O)=O)cc2)cc1F", "activation": "-1.01%"},
      {"smiles": "[Cl][Nd]([Cl])[Cl]", "activation": "-0.221%"},
      {"smiles": "CC(C)OC(=O)c1ccccc1C(=O)OC(C)C", "activation": "0.0286%"},
      {"smiles": "CCCCCCC(O)CCOC(C)=O", "note": "(stereo not given)", "activation": "-0.642% [at 232 µM]"},
      {"smiles": "CCN(Cc1cccc(S(=O)(=O)O)c1)c1ccc(C(=C2C=CC(=[N+](CC)Cc3cccc(S(=O)(=O)O)c3)C=C2)c2ccccc2S(=O)(=O)[O-])cc1", "activation": "-0.91%"},
      {"smiles": "Cc1cccc2sc(N)nc12", "activation": "-1.41% [at 81.1 µM]"},
      {"smiles": "Cc1ccc2c(c1)CCCN2", "activation": "-1.23%"},
      {"smiles": "Cc1c[nH]c2ccccc12", "activation": "0.15%"},
      {"smiles": "CCCCCCCCCCCCCOC(=O)CCSCCC(=O)OCCCCCCCCCCCCC", "activation": "0.138% [at 29.1 µM]"},
      {"smiles": "Cc1cc(CCC(=O)OCCOCCOCCOC(=O)CCc2cc(C)c(O)c(C(C)(C)C)c2)cc(C(C)(C)C)c1O", "activation": "0.772%"},
      {"smiles": "COC(CC(C)CCCC(C)(C)O)OC", "note": "(stereo not given)", "activation": "-2.88%"},
      {"smiles": "CCSC(=O)N(CC)CC", "activation": "-0.4%"},
      {"smiles": "O=C(O)/C=C/c1ccc(O)c(O)c1", "activation": "-0.174% [at 81.1 µM]"},
      {"smiles": "CSSc1ccoc1C", "activation": "2.79%"},
      {"smiles": "CC(=O)OCC(=O)[C@@]1(OC(C)=O)[C@@H](C)C[C@H]2[C@@H]3C[C@H](F)C4=CC(=O)C=C[C@]4(C)[C@@]3(F)[C@@H](O)C[C@@]21C", "activation": "-0.0582%"},
      {"smiles": "COc1cc(OC)c2ccc(=O)oc2c1", "activation": "-0.0246%"},
      {"smiles": "NC(=O)c1ccccc1[N+](=O)[O-]", "activation": "1.52% [at 81.1 µM]"},
      {"smiles": "C=C(C)C(=O)OCCC(F)(F)C(F)(F)C(F)(F)C(F)(F)C(F)(F)C(F)(F)F", "activation": "0.359%"},
      {"smiles": "CC(C)C1CCC(C(=O)N[C@H](Cc2ccccc2)C(=O)O)CC1", "note": "(stereo not given in full)", "activation": "-0.598%"},
      {"smiles": "CC(=O)Oc1cccc(O)c1", "activation": "-0.104%"},
      {"smiles": "CC[C@H]1OC(=O)[C@H](C)[C@@H](O[C@H]2C[C@@](C)(OC)[C@@H](O)[C@H](C)O2)[C@H](C)[C@@H](O[C@@H]2O[C@H](C)C[C@H](N(C)C)[C@H]2O)[C@](C)(O)C[C@@H](C)CN(C)[C@H](C)[C@@H](O)[C@]1(C)O", "activation": "-1.83%"}
    ]},
    {"test": "qHTS assay to identify small molecule agonists of the peroxisome proliferator-activated receptor delta (PPARd) signaling pathway - cell viability counter screen (AID 743211); note: nearly all actives have a fitted effect of over 55% in size", "settings": "PPARd-bla HEK293H viability, CellTiter-Glo luminescence, 17 h; series mostly up to 62.6 µM; activity change, negative = cytotoxicity: at the top concentration", "in_short": "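PPARd-bla HEK293H cells (3000/well) were pre-incubated 5 h at 37 C, then exposed to compound for 17 h at 37 C. After 2 h with LiveBLAzer substrate, CellTiter-Glo was added to the same wells; luminescence read after 30 min at room temperature.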", "values": [
      {"smiles": "CCCC(=O)OC(=O)CCC", "activity change, negative = cytotoxicity": "3.65% [at 81.1 µM]"},
      {"smiles": "Nc1ccc(F)cc1", "activity change, negative = cytotoxicity": "-3.42% [at 81.1 µM]"},
      {"smiles": "CC(C)CC(O)CC(C)C", "activity change, negative = cytotoxicity": "-5.46%"},
      {"smiles": "COC(=O)CC(C(C)=O)C(=O)OC", "note": "(stereo not given)", "activity change, negative = cytotoxicity": "0.245%"},
      {"smiles": "O=C(O)CCS", "activity change, negative = cytotoxicity": "4.04% [at 81.1 µM]"},
      {"smiles": "N[C@@H](Cc1cc(I)c(O)c(I)c1)C(=O)O", "activity change, negative = cytotoxicity": "2.48%"},
      {"smiles": "CC(CO)(CO)C(=O)O", "activity change, negative = cytotoxicity": "-4.28% [at 81.1 µM]"},
      {"smiles": "COC(C)(C)OC", "activity change, negative = cytotoxicity": "-6.24%"},
      {"smiles": "CC(C)(C)NCC(O)COc1cccc2c1C[C@H](O)[C@H](O)C2", "note": "(stereo not given in full)", "activity change, negative = cytotoxicity": "18.8%"},
      {"smiles": "COc1ccc(CCN(C)CCCN2CCc3cc(OC)c(OC)cc3CC2=O)cc1OC", "activity change, negative = cytotoxicity": "2.15%"},
      {"smiles": "CC(C)C(O)C(C)(C)CO", "note": "(stereo not given)", "activity change, negative = cytotoxicity": "8% [at 81.1 µM]"},
      {"smiles": "COc1ccc(-c2cc(C(F)F)nn2-c2ccc(S(N)(=O)=O)cc2)cc1F", "activity change, negative = cytotoxicity": "4.53%"},
      {"smiles": "[Cl][Nd]([Cl])[Cl]", "activity change, negative = cytotoxicity": "3.16%"},
      {"smiles": "CC(C)OC(=O)c1ccccc1C(=O)OC(C)C", "activity change, negative = cytotoxicity": "-0.812%"},
      {"smiles": "Cc1cccc2sc(N)nc12", "activity change, negative = cytotoxicity": "-2.4% [at 81.1 µM]"},
      {"smiles": "Cc1c[nH]c2ccccc12", "activity change, negative = cytotoxicity": "8.87%"},
      {"smiles": "CCCCCCCCCCCCCOC(=O)CCSCCC(=O)OCCCCCCCCCCCCC", "activity change, negative = cytotoxicity": "0.623% [at 29.1 µM]"},
      {"smiles": "Cc1cc(CCC(=O)OCCOCCOCCOC(=O)CCc2cc(C)c(O)c(C(C)(C)C)c2)cc(C(C)(C)C)c1O", "activity change, negative = cytotoxicity": "-10.2%"},
      {"smiles": "O=C(O)/C=C/c1ccc(O)c(O)c1", "activity change, negative = cytotoxicity": "-8.49% [at 81.1 µM]"},
      {"smiles": "COc1cc(OC)c2ccc(=O)oc2c1", "activity change, negative = cytotoxicity": "0.548%"},
      {"smiles": "NC(=O)c1ccccc1[N+](=O)[O-]", "activity change, negative = cytotoxicity": "-1.43% [at 81.1 µM]"}
    ]}
  ]
}
